Source: the supplement of paper PMC11732987, “Enantioselective OTUD7B fragment discovery through chemoproteomics screening and high-throughput optimisation” (Communications Chemistry, 2025)
Unmarked numbers belong to inactive results.

Experiments:
Experiment in all cases: log2 ratio of Biotin-Ahx-Ub-VS probe labelling (fragment/DMSO); higher = less target engagement (more negative = stronger competition), active = hit call of the paper (q ≤ 0.05, log2 ratio ≤ -1)
Details in all cases: compound concentration: 200 uM; treatment time: 3 h
USP42 = biological target: T1, USP42 (UniProt Q9H9J4)
T1 sequence (whole entry): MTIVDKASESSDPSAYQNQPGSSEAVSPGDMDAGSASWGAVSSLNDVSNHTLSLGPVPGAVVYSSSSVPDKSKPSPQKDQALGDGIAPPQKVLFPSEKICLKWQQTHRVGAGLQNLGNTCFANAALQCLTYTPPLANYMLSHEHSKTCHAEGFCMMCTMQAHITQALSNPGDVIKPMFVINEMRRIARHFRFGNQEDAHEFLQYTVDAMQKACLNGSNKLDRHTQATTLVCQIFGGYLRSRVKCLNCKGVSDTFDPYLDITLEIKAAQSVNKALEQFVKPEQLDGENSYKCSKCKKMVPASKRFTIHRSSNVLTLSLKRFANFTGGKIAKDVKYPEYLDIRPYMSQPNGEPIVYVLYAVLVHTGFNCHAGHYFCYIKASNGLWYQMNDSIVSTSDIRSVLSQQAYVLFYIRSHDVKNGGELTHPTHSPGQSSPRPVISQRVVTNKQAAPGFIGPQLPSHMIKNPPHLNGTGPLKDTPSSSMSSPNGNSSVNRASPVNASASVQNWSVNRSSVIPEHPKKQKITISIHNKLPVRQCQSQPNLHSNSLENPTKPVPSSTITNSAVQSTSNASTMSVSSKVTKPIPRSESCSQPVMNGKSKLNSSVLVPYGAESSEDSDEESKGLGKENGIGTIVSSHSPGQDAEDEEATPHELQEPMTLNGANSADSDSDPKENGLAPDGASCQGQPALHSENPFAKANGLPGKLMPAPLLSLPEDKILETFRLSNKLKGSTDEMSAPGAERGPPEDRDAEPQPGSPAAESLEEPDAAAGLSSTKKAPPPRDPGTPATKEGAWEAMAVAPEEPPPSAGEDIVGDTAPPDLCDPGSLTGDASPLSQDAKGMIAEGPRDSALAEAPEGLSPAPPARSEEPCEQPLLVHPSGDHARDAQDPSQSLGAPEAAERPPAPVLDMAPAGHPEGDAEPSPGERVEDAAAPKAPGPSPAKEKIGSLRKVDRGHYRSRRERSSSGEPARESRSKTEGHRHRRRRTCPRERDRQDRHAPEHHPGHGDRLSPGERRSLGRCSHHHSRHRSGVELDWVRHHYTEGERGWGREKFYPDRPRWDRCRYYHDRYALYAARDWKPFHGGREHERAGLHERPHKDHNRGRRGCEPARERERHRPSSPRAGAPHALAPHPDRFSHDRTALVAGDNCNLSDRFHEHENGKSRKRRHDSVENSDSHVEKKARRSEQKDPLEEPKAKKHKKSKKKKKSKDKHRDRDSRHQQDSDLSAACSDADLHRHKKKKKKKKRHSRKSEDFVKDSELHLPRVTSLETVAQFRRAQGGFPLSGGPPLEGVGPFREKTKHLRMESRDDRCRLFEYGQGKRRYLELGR
Procedure, shortened: (§1)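 Global-median-normalised Spectronaut label-free quantities were compared by unpaired t-test, and values are average log2 ratios of fragment over vehicle. Only proteins with ≥2 unique peptides were used. HEK293T lysate (495 µg per sample) was treated in triplicate with fragment at 200 µM or vehicle for 3 h and then with Biotin-Ahx-Ub-VS at 0.5 µM final for 1 h. Labelled DUBs were then NeutrAvidin-enriched, digested with LysC and trypsin, and run by diaPASEF LC-MS/MS.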

USP46 = USP46 (UniProt P62068)
Procedure, shortened: as §1

USP47 = biological target: T2, USP47 (UniProt Q96K76)
T2 sequence (whole entry): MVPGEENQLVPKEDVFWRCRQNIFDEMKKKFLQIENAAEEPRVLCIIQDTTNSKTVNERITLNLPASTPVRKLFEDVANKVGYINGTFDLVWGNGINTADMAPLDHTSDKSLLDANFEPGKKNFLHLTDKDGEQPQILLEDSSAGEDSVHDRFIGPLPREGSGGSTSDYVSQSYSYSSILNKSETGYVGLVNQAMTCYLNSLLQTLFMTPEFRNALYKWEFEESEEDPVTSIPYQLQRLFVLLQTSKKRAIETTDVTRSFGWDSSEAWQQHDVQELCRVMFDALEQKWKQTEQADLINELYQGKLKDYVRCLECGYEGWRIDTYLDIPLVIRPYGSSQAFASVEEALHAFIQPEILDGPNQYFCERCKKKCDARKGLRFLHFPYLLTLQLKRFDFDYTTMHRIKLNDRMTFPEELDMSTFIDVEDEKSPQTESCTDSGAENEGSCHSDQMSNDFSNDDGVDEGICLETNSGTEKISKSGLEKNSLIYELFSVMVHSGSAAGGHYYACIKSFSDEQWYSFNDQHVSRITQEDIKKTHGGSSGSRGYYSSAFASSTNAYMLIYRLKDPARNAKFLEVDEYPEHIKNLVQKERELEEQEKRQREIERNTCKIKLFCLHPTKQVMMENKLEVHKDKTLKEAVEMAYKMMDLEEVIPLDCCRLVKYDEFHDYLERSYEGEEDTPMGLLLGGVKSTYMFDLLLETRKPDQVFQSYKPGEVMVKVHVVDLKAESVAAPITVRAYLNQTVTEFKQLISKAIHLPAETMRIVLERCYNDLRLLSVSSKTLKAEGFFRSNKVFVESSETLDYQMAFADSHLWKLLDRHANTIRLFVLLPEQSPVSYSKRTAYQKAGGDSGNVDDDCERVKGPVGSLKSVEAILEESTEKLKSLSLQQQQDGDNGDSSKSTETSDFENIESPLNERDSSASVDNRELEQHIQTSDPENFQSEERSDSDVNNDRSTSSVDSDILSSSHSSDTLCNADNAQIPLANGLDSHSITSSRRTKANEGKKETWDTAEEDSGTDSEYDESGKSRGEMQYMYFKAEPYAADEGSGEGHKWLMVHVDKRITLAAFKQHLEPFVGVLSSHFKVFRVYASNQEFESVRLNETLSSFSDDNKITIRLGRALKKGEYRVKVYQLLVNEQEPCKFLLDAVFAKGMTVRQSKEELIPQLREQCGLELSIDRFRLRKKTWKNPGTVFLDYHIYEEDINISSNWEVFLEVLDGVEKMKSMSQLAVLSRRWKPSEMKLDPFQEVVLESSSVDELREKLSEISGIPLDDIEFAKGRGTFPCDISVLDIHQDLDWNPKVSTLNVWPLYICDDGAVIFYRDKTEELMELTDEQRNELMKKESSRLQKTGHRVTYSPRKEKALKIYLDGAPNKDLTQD
Procedure, shortened: as §1

USP48 = biological target: T3, USP48 (UniProt Q86UV5)
T3 sequence (whole entry): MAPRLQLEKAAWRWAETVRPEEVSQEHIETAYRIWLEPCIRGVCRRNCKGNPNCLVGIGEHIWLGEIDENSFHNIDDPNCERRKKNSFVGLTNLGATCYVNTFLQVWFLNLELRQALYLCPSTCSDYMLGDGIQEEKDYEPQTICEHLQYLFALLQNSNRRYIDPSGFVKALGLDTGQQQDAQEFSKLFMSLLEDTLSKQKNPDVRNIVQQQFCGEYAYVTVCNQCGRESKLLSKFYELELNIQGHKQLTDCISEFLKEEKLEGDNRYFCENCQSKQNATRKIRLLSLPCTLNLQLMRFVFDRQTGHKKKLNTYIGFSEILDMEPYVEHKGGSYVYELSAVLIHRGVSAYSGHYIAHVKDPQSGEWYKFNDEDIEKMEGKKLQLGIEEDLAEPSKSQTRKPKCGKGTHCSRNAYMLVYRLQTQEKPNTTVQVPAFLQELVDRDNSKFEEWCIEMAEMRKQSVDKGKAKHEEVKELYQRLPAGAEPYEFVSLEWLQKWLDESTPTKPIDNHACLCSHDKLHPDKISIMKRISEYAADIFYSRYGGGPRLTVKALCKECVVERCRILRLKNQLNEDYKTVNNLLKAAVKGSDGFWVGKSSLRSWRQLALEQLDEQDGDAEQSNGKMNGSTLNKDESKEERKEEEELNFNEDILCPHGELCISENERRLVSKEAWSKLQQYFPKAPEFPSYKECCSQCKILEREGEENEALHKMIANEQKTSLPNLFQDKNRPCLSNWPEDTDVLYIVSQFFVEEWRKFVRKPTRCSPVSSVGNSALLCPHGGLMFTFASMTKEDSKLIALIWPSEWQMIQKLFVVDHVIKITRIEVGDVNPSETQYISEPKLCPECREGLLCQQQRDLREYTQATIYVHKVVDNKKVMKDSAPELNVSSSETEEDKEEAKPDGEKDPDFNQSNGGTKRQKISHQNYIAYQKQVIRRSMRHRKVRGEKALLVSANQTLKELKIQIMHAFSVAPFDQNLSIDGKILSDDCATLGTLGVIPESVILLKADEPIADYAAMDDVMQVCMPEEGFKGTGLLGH
Procedure, shortened: as §1

USP5 = biological target: T4, USP5 (UniProt P45974)
T4 sequence (whole entry): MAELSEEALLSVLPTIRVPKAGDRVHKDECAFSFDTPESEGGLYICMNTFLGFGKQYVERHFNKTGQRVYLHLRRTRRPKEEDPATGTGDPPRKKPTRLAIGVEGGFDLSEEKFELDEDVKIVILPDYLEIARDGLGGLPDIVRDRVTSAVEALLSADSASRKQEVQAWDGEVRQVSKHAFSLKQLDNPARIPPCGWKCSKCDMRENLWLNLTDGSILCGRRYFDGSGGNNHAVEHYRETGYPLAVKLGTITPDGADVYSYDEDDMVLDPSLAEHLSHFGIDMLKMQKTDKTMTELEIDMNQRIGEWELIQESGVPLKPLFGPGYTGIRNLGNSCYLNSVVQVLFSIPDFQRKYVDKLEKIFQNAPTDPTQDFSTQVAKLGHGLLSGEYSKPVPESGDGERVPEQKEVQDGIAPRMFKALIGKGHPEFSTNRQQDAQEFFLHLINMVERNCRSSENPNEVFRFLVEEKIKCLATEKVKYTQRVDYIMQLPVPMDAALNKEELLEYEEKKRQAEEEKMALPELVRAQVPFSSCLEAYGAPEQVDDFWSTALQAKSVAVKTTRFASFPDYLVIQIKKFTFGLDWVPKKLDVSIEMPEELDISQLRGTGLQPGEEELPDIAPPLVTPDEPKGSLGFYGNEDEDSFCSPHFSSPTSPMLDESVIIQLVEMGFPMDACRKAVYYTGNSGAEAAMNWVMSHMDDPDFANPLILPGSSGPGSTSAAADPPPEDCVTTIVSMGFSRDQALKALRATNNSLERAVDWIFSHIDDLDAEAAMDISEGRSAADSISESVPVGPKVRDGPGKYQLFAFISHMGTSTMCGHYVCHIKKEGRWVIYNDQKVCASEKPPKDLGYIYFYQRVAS
Procedure, shortened: as §1

USP54 = USP54 (UniProt Q70EL1)
Procedure, shortened: as §1

USP7 = USP7 (UniProt Q93009)
Procedure, shortened: as §1

USP8 = biological target: T5, USP8 (UniProt P40818)
T5 sequence (whole entry): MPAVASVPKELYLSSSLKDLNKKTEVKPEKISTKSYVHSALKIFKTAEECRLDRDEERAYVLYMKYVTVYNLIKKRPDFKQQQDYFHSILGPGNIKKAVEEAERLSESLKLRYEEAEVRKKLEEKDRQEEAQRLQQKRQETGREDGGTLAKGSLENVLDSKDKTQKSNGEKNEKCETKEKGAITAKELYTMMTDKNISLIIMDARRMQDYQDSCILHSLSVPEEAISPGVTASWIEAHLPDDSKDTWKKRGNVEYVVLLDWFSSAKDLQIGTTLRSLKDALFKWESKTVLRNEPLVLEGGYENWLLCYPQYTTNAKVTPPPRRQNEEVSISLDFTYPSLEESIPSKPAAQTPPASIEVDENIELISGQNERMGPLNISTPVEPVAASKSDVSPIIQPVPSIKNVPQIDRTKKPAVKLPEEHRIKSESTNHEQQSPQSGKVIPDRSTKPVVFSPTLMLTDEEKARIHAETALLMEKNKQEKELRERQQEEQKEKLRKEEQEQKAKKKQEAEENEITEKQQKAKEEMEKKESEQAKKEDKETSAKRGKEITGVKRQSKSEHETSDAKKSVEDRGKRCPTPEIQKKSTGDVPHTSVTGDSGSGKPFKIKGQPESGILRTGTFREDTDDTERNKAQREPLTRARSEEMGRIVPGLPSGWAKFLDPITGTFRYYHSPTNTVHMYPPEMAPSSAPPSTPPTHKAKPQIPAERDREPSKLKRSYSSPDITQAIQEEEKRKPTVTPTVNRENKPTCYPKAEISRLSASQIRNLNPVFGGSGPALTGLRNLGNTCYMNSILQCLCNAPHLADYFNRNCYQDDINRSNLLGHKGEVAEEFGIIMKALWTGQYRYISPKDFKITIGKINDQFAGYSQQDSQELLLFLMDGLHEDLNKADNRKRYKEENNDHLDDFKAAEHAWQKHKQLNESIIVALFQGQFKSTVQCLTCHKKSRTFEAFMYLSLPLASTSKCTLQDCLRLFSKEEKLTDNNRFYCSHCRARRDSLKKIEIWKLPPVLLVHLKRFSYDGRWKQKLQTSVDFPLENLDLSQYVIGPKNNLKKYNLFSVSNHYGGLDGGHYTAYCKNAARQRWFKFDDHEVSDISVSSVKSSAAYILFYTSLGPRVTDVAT
Procedure, shortened: as §1

USP9X = USP9X (UniProt Q93008)
Procedure, shortened: as §1

UniProt O00487 = biological target: UniProt O00487
Procedure, shortened: as §1

Sequence of USP9X (Q93008 whole entry): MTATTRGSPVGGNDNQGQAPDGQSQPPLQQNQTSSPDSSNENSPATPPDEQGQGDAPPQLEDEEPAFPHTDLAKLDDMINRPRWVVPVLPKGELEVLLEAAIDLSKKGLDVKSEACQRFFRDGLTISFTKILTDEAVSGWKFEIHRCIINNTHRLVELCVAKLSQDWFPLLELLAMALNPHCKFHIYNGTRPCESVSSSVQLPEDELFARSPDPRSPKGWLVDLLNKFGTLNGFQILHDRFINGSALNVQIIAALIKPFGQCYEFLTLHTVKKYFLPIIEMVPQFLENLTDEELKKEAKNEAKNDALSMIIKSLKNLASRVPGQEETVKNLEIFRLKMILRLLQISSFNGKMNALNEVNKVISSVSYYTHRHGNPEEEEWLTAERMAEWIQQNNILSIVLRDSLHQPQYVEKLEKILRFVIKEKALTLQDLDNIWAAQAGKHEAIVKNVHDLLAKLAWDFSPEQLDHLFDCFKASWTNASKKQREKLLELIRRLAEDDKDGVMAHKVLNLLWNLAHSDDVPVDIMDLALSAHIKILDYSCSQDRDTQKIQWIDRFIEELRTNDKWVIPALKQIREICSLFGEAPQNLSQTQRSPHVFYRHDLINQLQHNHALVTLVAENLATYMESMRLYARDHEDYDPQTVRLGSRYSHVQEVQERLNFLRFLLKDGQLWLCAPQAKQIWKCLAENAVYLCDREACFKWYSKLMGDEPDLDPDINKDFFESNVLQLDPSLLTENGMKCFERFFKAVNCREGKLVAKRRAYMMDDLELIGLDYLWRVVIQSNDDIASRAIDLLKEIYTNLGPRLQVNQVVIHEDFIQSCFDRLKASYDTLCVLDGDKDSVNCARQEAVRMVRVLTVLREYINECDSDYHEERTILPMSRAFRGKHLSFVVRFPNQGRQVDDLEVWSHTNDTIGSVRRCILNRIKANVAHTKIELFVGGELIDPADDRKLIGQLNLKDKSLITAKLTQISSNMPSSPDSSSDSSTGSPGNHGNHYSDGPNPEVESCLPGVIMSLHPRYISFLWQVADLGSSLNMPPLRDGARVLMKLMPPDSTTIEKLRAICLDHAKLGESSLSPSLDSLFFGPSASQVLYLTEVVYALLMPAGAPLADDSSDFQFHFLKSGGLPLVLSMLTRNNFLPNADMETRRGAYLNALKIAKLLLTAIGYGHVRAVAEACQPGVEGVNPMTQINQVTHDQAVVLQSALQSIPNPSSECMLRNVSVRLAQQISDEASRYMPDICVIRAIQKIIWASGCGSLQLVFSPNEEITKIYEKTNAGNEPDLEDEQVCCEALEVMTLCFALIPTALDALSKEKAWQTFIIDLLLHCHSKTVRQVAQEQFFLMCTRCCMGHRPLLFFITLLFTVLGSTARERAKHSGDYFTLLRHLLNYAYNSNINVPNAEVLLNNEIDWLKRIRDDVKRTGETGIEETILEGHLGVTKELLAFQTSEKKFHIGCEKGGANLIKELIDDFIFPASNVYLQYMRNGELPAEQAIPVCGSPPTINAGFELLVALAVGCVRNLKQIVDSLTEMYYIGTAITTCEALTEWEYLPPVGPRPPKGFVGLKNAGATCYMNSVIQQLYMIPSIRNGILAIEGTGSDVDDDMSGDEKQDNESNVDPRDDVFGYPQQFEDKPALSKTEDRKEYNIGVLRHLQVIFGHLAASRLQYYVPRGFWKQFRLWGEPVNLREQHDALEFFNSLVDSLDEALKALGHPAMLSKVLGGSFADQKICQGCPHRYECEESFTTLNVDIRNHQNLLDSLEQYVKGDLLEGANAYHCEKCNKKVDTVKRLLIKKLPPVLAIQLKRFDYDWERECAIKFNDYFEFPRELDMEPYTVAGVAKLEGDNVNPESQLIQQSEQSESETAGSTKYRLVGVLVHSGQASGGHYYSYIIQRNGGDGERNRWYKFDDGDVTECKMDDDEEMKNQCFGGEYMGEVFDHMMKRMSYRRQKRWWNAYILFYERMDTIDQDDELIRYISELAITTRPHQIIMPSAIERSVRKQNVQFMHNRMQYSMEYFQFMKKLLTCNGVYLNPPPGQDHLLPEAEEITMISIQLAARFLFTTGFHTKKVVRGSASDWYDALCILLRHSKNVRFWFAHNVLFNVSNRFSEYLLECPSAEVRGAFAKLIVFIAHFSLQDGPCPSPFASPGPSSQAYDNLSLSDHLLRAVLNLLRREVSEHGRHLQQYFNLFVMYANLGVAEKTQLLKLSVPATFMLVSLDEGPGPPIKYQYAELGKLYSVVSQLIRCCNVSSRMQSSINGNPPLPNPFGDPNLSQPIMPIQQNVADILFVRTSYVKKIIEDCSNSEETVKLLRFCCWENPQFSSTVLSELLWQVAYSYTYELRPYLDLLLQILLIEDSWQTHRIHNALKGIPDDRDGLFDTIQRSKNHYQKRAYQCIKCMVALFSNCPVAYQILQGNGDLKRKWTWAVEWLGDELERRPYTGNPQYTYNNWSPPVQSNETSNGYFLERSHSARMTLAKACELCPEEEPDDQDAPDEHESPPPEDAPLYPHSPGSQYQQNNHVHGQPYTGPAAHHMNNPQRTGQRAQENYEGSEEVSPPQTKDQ
Sequence of USP7 (Q93009 whole entry, looked up): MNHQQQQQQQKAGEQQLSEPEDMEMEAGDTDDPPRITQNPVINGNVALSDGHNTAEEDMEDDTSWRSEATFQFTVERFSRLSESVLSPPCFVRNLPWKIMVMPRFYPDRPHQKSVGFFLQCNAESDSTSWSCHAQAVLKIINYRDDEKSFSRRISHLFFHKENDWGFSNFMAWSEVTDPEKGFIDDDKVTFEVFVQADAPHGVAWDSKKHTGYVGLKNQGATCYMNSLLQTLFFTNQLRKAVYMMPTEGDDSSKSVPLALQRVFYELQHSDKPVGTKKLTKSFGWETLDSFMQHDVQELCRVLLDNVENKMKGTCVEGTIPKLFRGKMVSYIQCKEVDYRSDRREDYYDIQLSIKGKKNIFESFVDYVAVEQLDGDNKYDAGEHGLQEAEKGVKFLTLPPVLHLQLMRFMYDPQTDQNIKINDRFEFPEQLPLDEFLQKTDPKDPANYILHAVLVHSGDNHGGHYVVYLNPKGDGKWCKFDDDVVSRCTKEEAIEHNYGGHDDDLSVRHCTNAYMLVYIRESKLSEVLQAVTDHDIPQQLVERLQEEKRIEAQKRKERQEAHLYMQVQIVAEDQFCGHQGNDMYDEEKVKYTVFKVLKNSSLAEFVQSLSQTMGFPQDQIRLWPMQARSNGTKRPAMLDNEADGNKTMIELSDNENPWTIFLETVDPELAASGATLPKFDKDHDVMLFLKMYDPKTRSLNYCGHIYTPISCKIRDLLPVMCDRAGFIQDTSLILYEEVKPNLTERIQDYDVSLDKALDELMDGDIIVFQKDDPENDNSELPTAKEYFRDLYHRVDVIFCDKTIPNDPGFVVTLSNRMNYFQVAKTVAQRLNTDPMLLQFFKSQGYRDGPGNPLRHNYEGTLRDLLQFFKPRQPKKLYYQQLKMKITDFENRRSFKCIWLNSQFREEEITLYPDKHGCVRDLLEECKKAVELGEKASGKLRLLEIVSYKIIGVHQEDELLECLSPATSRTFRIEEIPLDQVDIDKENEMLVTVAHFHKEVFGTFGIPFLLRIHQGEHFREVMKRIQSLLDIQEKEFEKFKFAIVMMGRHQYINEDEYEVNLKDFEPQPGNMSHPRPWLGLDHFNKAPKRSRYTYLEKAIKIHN
Sequence of UniProt O00487 (O00487 whole entry): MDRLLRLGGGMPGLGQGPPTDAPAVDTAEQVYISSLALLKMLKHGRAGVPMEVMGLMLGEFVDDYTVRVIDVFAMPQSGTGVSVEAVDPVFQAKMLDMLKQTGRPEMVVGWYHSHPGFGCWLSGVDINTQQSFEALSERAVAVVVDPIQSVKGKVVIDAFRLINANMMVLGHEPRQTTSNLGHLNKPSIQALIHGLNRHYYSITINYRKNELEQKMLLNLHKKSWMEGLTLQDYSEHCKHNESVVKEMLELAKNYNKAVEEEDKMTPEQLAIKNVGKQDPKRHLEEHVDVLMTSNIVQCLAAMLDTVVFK
Sequence of USP46 (P62068 whole entry): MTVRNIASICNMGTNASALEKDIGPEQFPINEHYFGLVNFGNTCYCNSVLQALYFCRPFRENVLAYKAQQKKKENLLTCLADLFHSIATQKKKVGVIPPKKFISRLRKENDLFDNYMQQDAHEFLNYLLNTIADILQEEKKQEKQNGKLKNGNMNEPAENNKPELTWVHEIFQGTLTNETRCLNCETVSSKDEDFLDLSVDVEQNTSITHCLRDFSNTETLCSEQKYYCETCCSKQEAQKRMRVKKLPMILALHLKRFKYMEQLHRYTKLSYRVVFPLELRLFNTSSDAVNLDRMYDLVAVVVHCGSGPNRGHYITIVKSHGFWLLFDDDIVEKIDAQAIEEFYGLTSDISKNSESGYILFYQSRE

## Cc1ccc(CC(CO)CNC(=O)CCl)cc1 (stereo not given)
USP42
  log2 ratio of Biotin-Ahx-Ub-VS probe labelling: -0.0167
USP46
  log2 ratio of Biotin-Ahx-Ub-VS probe labelling: -0.000866
USP47
  log2 ratio of Biotin-Ahx-Ub-VS probe labelling: -0.102
USP48
  log2 ratio of Biotin-Ahx-Ub-VS probe labelling: -0.405
USP5
  log2 ratio of Biotin-Ahx-Ub-VS probe labelling: -0.182
USP54
  log2 ratio of Biotin-Ahx-Ub-VS probe labelling: 0.455
USP7
  log2 ratio of Biotin-Ahx-Ub-VS probe labelling: -0.381
USP8
  log2 ratio of Biotin-Ahx-Ub-VS probe labelling: -0.322
USP9X
  log2 ratio of Biotin-Ahx-Ub-VS probe labelling: -0.363
UniProt O00487
  log2 ratio of Biotin-Ahx-Ub-VS probe labelling: -0.242

## O=C(CCl)N1c2ccccc2NC(=O)C12CCCC2
USP42
  log2 ratio of Biotin-Ahx-Ub-VS probe labelling: 0.622
USP46
  log2 ratio of Biotin-Ahx-Ub-VS probe labelling: -0.278
USP47
  log2 ratio of Biotin-Ahx-Ub-VS probe labelling: 0.0188
USP48
  log2 ratio of Biotin-Ahx-Ub-VS probe labelling: -1.04 (active)
USP5
  log2 ratio of Biotin-Ahx-Ub-VS probe labelling: 0.581
USP54
  log2 ratio of Biotin-Ahx-Ub-VS probe labelling: -0.355
USP7
  log2 ratio of Biotin-Ahx-Ub-VS probe labelling: -2.11 (active)
USP8
  log2 ratio of Biotin-Ahx-Ub-VS probe labelling: 0.279
USP9X
  log2 ratio of Biotin-Ahx-Ub-VS probe labelling: -0.316
UniProt O00487
  log2 ratio of Biotin-Ahx-Ub-VS probe labelling: 0.0785
